# Source: ChEMBL document CHEMBL1961873, “Compounds: GSK PKIS; Assays: Nanosyn kinase panel” (2012)
# Columns and labels:
# [1] = biological target: Protein kinase C gamma type (Homo sapiens) (UniProt P05129); conditions: at 1 µM;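 note: each value is an averaged percent inhibition of the enzyme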
# [2] = biological target: T1, Protein kinase C iota type (Homo sapiens) (UniProt P41743); conditions: at 0.1 µM
# T1 sequence (whole entry): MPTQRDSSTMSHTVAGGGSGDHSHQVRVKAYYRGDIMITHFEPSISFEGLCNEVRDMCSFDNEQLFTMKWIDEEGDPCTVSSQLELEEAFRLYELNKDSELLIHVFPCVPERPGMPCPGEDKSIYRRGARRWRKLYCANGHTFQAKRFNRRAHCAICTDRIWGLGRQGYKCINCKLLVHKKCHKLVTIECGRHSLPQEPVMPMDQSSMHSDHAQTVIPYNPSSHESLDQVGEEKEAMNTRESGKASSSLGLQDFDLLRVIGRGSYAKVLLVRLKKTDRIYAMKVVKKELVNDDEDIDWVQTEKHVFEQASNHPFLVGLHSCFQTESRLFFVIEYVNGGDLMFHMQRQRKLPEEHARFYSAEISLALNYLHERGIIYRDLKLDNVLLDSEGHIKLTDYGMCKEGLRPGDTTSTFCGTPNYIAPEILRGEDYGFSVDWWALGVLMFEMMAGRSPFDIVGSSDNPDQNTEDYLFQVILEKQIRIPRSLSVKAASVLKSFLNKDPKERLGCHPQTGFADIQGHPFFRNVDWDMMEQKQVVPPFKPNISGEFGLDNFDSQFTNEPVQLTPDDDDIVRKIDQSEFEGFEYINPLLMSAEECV
# [3] = biological target: T1, Protein kinase C iota type (Homo sapiens); conditions: at 1 µM
# [4] = biological target: Protein kinase C theta type (Homo sapiens) (UniProt Q04759); conditions: at 0.1 µM
# Protein kinase C theta type (Homo sapiens), sequence (Q04759 whole entry, looked up): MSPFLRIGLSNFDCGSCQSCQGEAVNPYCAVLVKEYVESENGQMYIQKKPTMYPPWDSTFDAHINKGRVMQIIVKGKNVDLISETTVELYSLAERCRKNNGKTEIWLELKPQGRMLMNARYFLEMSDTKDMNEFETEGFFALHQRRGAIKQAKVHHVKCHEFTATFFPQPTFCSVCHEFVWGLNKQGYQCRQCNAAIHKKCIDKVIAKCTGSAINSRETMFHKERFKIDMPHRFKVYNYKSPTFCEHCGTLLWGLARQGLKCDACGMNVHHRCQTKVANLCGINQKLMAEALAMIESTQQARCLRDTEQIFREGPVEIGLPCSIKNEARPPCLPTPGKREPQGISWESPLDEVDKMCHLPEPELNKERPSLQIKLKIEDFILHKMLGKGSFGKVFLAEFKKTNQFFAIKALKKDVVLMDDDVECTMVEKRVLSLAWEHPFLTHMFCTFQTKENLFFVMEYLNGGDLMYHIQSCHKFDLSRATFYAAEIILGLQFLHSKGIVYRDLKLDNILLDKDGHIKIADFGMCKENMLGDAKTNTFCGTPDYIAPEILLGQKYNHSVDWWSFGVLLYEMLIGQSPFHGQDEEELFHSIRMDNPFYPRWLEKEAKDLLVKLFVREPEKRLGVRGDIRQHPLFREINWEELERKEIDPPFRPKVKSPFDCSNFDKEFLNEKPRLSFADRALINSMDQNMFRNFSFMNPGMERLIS
# [5] = biological target: Protein kinase C theta type (Homo sapiens) (UniProt Q04759); conditions: at 1 µM
# [6] = biological target: Protein kinase C beta type (Homo sapiens) (UniProt P05771); conditions: at 0.1 µM
# Protein kinase C beta type (Homo sapiens), sequence (P05771 2-671 limits assumed): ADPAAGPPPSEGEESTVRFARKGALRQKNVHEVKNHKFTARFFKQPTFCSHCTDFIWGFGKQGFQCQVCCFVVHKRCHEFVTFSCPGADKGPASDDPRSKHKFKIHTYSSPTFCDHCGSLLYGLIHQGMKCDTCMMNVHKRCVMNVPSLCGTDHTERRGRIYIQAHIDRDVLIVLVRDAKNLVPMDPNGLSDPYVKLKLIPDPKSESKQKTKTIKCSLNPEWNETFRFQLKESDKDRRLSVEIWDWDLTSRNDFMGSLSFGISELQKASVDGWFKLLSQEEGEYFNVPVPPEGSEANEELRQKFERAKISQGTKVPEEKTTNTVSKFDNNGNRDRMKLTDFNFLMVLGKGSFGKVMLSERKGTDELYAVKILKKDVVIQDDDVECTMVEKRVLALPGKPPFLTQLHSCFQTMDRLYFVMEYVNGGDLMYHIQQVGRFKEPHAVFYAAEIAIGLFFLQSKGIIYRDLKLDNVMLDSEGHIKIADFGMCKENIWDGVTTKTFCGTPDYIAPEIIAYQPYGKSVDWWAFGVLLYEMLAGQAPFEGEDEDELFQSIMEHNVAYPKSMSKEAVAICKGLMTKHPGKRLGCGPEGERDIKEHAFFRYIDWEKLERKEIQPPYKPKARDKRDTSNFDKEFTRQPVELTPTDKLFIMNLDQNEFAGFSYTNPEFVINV
# [7] = biological target: Protein kinase C beta type (Homo sapiens) (UniProt P05771); conditions: at 1 µM
# [8] = biological target: T2, Serine/threonine-protein kinase D1 (Homo sapiens) (UniProt Q15139); conditions: at 0.1 µM
# T2 sequence (whole entry): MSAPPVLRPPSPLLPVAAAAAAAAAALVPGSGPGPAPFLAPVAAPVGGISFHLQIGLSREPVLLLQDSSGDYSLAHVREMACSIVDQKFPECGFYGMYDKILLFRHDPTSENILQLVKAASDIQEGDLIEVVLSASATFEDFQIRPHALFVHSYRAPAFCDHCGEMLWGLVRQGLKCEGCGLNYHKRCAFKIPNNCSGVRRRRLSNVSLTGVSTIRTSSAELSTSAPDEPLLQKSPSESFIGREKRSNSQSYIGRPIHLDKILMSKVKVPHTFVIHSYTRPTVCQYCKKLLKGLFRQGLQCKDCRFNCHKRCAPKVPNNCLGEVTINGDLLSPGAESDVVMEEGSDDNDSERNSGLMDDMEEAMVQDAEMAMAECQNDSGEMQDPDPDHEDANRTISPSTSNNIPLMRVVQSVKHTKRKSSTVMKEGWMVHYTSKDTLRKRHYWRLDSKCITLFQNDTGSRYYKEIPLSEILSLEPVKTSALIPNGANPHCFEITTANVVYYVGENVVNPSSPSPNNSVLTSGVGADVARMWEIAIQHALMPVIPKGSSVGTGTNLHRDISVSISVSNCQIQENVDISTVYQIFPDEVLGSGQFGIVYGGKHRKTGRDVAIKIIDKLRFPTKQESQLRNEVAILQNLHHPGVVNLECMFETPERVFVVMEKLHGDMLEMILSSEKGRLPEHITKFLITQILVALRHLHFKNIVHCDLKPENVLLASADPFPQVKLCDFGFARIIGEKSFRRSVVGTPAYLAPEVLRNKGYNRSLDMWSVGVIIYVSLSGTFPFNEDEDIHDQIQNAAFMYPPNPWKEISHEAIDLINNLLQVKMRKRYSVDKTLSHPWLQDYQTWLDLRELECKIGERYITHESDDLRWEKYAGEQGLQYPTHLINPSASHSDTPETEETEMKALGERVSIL
# [9] = biological target: T2, Serine/threonine-protein kinase D1 (Homo sapiens); conditions: at 1 µM
# [10] = biological target: T3, Serine/threonine-protein kinase D2 (Homo sapiens) (UniProt Q9BZL6); conditions: at 0.1 µM
# T3 sequence (whole entry): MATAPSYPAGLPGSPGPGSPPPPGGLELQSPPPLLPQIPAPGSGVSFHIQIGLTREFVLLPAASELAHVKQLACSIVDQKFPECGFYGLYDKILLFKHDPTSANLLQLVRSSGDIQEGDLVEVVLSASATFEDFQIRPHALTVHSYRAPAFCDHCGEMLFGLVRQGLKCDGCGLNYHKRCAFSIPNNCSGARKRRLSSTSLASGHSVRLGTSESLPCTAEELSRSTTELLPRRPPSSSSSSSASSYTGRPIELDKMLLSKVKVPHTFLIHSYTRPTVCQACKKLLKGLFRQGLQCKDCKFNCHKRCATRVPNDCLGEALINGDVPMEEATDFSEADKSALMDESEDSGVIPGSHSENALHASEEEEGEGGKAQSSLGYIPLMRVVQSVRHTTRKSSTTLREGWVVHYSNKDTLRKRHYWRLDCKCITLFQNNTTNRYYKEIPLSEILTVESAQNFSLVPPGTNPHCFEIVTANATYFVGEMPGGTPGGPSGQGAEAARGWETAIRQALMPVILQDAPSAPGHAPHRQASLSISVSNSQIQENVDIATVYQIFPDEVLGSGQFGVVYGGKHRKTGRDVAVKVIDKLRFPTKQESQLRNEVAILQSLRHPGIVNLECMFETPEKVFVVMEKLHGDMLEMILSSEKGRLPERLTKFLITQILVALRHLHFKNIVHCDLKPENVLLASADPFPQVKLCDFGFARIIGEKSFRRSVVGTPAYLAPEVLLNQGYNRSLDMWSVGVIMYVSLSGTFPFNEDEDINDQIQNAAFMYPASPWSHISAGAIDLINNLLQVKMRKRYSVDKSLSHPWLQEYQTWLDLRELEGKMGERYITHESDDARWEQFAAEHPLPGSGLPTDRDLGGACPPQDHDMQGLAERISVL
# [11] = biological target: T3, Serine/threonine-protein kinase D2 (Homo sapiens); conditions: at 1 µM
# [12] = biological target: T4, Serine/threonine-protein kinase D3 (Homo sapiens) (UniProt O94806); conditions: at 0.1 µM
# T4 sequence (whole entry): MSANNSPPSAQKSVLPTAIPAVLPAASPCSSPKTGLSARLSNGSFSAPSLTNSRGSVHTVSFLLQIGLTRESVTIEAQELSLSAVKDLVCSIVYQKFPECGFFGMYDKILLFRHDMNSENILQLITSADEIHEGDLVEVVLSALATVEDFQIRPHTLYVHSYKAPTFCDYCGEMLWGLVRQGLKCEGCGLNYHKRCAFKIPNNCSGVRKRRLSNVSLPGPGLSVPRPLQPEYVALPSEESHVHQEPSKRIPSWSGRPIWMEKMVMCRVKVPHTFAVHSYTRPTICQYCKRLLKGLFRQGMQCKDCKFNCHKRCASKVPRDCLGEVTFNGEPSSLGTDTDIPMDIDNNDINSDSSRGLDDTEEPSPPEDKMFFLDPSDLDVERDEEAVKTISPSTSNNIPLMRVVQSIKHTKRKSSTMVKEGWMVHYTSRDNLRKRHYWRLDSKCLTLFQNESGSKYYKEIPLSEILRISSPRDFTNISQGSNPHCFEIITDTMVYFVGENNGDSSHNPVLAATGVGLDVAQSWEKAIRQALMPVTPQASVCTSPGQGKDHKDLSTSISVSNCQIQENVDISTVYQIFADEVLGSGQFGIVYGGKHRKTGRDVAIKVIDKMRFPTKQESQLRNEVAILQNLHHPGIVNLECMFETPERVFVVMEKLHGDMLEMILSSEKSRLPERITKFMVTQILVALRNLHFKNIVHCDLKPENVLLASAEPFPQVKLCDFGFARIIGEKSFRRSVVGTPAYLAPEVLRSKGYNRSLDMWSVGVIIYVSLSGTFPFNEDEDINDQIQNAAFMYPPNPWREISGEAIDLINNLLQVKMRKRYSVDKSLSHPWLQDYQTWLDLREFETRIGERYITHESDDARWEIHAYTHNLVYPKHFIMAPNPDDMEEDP
# [13] = biological target: T4, Serine/threonine-protein kinase D3 (Homo sapiens); conditions: at 1 µM
# [14] = biological target: T5, cGMP-dependent protein kinase 1 (Homo sapiens) (UniProt Q13976); conditions: at 0.1 µM
# T5 sequence (whole entry): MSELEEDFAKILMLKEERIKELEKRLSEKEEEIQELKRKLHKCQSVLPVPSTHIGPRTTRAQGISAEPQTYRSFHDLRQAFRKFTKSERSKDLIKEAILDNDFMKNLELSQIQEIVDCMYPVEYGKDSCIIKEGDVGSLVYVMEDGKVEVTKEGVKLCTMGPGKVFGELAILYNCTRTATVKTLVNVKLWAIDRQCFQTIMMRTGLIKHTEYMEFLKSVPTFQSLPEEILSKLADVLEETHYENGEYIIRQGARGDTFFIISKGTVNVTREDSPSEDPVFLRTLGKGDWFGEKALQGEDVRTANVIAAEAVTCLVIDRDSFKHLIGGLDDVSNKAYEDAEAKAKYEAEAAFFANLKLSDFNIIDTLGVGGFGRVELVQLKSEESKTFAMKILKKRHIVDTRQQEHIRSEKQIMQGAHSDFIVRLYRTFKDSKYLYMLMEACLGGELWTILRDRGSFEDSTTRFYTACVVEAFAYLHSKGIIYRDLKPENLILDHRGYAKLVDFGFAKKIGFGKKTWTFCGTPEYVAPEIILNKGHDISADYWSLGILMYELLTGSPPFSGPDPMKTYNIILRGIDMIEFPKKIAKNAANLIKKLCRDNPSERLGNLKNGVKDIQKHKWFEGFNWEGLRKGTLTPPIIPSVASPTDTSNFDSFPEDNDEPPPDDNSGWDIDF
# [15] = biological target: T5, cGMP-dependent protein kinase 1 (Homo sapiens); conditions: at 1 µM
# [16] = biological target: T6, cGMP-dependent protein kinase 2 (Homo sapiens) (UniProt Q13237); conditions: at 0.1 µM
# T6 sequence (whole entry): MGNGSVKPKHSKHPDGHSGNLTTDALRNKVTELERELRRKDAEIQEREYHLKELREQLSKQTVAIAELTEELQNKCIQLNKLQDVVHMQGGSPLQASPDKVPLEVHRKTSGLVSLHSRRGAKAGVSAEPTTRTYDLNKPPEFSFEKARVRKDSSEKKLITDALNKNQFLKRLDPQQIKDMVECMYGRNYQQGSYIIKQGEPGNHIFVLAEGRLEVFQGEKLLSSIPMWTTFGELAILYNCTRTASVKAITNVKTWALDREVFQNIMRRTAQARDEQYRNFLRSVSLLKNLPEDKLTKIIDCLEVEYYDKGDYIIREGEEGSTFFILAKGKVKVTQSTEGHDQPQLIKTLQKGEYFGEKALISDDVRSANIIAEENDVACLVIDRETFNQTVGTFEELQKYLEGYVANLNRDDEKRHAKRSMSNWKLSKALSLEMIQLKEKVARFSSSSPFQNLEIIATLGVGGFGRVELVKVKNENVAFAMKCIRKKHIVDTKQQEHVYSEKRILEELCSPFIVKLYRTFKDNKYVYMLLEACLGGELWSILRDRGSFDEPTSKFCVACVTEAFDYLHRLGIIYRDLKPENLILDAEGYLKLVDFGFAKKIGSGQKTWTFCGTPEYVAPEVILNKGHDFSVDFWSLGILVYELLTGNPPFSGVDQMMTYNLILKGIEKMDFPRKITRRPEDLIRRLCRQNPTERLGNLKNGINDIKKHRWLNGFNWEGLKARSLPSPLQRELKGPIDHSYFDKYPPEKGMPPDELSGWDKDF
# [17] = biological target: T6, cGMP-dependent protein kinase 2 (Homo sapiens); conditions: at 1 µM
# [18] = biological target: T7, cAMP-dependent protein kinase catalytic subunit PRKX (Homo sapiens) (UniProt P51817); conditions: at 0.1 µM
# T7 sequence (whole entry): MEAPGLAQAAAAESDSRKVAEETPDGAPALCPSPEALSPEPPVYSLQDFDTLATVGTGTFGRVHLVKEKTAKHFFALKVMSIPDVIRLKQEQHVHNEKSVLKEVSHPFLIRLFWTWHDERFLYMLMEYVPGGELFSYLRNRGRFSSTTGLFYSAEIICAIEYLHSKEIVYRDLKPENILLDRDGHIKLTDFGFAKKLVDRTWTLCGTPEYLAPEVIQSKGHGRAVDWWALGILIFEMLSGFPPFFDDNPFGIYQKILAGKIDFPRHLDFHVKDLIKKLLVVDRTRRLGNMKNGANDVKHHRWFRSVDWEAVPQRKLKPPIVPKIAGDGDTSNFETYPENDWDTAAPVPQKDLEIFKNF
# [19] = biological target: T7, cAMP-dependent protein kinase catalytic subunit PRKX (Homo sapiens); conditions: at 1 µM
# [20] = biological target: Rho-associated protein kinase 1 (Homo sapiens) (UniProt Q13464); conditions: at 0.1 µM;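 note: values are mean percent inhibition of ROCK1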
# Rho-associated protein kinase 1 (Homo sapiens), sequence (Q13464 2-1354 limits assumed): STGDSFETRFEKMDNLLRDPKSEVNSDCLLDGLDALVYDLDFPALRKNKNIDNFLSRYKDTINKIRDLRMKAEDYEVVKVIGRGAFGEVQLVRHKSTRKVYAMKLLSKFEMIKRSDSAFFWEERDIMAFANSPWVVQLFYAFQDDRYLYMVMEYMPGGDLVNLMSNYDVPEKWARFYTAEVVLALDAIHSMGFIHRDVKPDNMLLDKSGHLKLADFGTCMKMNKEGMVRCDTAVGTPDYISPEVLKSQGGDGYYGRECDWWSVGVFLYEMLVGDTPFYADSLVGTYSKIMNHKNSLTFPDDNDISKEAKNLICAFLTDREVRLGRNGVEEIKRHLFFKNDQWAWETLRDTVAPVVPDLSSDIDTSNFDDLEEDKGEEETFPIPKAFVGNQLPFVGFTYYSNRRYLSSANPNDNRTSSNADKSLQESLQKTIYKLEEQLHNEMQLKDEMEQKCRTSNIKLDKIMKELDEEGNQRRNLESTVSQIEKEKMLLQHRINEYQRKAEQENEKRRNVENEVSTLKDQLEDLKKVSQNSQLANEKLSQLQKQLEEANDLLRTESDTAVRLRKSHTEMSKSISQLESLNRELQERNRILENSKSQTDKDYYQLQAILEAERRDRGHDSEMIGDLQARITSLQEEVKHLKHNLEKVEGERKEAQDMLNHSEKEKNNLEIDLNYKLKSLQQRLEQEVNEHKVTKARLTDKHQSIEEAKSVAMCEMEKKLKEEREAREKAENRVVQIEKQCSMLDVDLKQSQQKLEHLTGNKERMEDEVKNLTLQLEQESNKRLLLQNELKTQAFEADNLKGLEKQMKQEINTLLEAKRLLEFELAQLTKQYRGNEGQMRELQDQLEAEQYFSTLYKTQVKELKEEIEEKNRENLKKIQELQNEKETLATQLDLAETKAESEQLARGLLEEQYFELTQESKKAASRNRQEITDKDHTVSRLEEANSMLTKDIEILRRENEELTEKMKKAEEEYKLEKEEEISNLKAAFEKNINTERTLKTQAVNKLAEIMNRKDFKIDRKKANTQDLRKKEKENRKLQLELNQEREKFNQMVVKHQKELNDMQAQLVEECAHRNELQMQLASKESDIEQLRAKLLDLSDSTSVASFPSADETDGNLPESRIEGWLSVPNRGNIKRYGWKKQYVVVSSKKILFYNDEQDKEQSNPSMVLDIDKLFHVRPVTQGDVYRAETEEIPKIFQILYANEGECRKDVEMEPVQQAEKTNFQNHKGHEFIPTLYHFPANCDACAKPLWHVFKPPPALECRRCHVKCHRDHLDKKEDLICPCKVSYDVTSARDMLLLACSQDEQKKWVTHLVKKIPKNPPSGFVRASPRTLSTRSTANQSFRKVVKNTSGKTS
Compound,inhibition [1],inhibition [2],inhibition [3],inhibition [4],inhibition [5],inhibition [6],inhibition [7],inhibition [8],inhibition [9],inhibition [10],inhibition [11],inhibition [12],inhibition [13],inhibition [14],inhibition [15],inhibition [16],inhibition [17],inhibition [18],inhibition [19],inhibition [20]
C[C@@H](Oc1cc(-n2cnc3ccc(OC[C@@H](O)CO)cc32)sc1C(N)=O)c1ccccc1Cl,-0.26%,-0.24%,1.09%,-0.9%,0.85%,-1.05%,2.03%,-1.17%,0.36%,0.81%,1.51%,-1.65%,0.06%,-2.27%,-0.2%,-0.02%,-0.19%,-1.09%,-8.23%,0.14%
Cc1nc(-c2ccccc2)n2nc(NCCCN3CCOCC3)ncc12,4.35%,-0.08%,-1.15%,1.47%,-0.08%,1.18%,2.05%,2.52%,3.13%,2.7%,2.01%,1.88%,2.23%,1.36%,3.22%,1.49%,3.07%,2.28%,1.01%,0.46%
Nc1nccc(-c2c(-c3ccc(F)cc3)ncn2CCCN2CCOCC2)n1,6.84%,3.1%,3.21%,2.24%,3.31%,3.01%,7.42%,4.07%,5.03%,5.14%,4.5%,4.8%,4.86%,4.04%,4.99%,2.72%,3.95%,2.51%,5.13%,2.49%
